Laboratory results: PubChem BioAssay (NCATS)
Inconclusive results are not listed. Active and inactive are the calls of the source. The call rests on the fitted dose curve; in most records, active means well fitted inhibition curve with a large enough effect; inconclusive means small, poorly fitted or top-dose-only effect; inactive means flat fitted curve, though single readings scatter.

How the values were obtained:
Assay in all cases: qHTS profiling for inhibitors of Plasmodium falciparum proliferation (AID 504749); further: nearly all actives have a fitted effect of over 60% in size
Conditions in all cases: P. falciparum in erythrocytes, SYBR Green DNA, 72 h; series mostly up to 28.7 µM
CP260 = system: CP260
Outline: (§1)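 P. falciparum-infected erythrocytes (0.3% parasitemia, 2.5% hematocrit) incubated with compound 72 h at 37 C, 5% CO2. Parasite DNA detected by SYBR Green after lysis, overnight at room temperature; normalised to 0.29 uM artemisinin and DMSO.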

CP262 = system: CP262
Outline: as §1

CP265 = system: CP265
Outline: as §1

CP266 = system: CP266
Outline: as §1

CP268 = system: CP268
Outline: as §1

CP269 = system: CP269
Outline: as §1

CP286 = system: CP286
Outline: as §1

CP291 = system: CP291
Outline: as §1

CP297 = system: CP297
Outline: as §1

CP305 = system: CP305
Outline: as §1

Measured: Potency

COc1ccc(O)cc1
inactive: CP260 | CP262 | CP265 | CP266 | CP268 | CP269 | CP286 | CP291 | CP297 | CP305

CC(=O)Nc1ccccc1
inactive: CP260 | CP262 | CP265 | CP266 | CP268 | CP269 | CP286 | CP291 | CP297 | CP305

CC1CC(OC(=O)c2ccccc2O)CC(C)(C)C1 (stereo not given)
inactive: CP260 | CP262 | CP265 | CP266 | CP268 | CP269 | CP286 | CP291 | CP297 | CP305

CC(=O)OC[C@H]1O[C@@](COC(C)=O)(O[C@H]2O[C@H](COC(C)=O)[C@@H](OC(C)=O)[C@H](OC(C)=O)[C@H]2OC(C)=O)[C@@H](OC(C)=O)[C@@H]1OC(C)=O
inactive: CP260 | CP262 | CP265 | CP266 | CP268 | CP269 | CP286 | CP291 | CP297 | CP305

O=c1[nH]c2cc(C(F)(F)F)c(N3CCOCC3)cc2n(CP(=O)(O)O)c1=O
inactive: CP260 | CP262 | CP265 | CP266 | CP268 | CP269 | CP286 | CP291 | CP297 | CP305

O=C(O)CCCCC1CCSS1 (stereo not given)
inactive: CP260 | CP262 | CP265 | CP266 | CP268 | CP269 | CP286 | CP291 | CP297 | CP305

COc1nccnc1NS(=O)(=O)c1ccc(N)cc1
inactive: CP260 | CP262 | CP265 | CP266 | CP268 | CP269 | CP286 | CP291 | CP297 | CP305

Cc1ccc(S(=O)(=O)NC(=O)NC2CCCCC2)cc1
inactive: CP260 | CP262 | CP265 | CP266 | CP268 | CP269 | CP286 | CP291 | CP297 | CP305

NS(=O)(=O)c1cc2c(cc1C(F)(F)F)NCNS2(=O)=O
inactive: CP260 | CP262 | CP265 | CP266 | CP268 | CP269 | CP286 | CP291 | CP297 | CP305

Cc1c(NC(=O)c2cccnc2)c(=O)n(-c2ccccc2)n1C
inactive: CP260 | CP262 | CP265 | CP266 | CP268 | CP269 | CP286 | CP291 | CP297 | CP305

OCC(O)CS (stereo not given)
inactive: CP260 | CP262 | CP265 | CP266 | CP268 | CP269 | CP286 | CP291 | CP297 | CP305

N[C@@H](Cc1ccc(O)cc1)C(=O)O
inactive: CP260 | CP262 | CP265 | CP266 | CP268 | CP269 | CP286 | CP291 | CP297 | CP305

CC(=O)Oc1cccc(O)c1
inactive: CP260 | CP262 | CP265 | CP266 | CP268 | CP269 | CP286 | CP291 | CP297 | CP305

NC(N)=NS(=O)(=O)c1ccc(N)cc1
inactive: CP260 | CP262 | CP265 | CP266 | CP268 | CP269 | CP286 | CP291 | CP297 | CP305

CC(=O)NCc1c(I)c(NC(C)=O)c(I)c(C(=O)O)c1I
inactive: CP260 | CP262 | CP265 | CP266 | CP268 | CP269 | CP286 | CP291 | CP297 | CP305

CNc1c2c(nn1C)CCCC2
inactive: CP260 | CP262 | CP265 | CP266 | CP268 | CP269 | CP286 | CP291 | CP297 | CP305

O=C(O)Cc1ccc(CCNS(=O)(=O)c2ccc(Cl)cc2)cc1
inactive: CP260 | CP262 | CP265 | CP266 | CP268 | CP269 | CP286 | CP291 | CP297 | CP305

NCC1CCC(C(=O)Oc2ccc(CCC(=O)O)cc2)CC1 (stereo not given)
inactive: CP260 | CP262 | CP265 | CP266 | CP268 | CP269 | CP286 | CP291 | CP297 | CP305

CCc1nnc(NS(=O)(=O)c2ccc(N)cc2)s1
inactive: CP260 | CP262 | CP265 | CP266 | CP268 | CP269 | CP286 | CP291 | CP297 | CP305

NNc1nnc(NN)c2ccccc12
inactive: CP260 | CP262 | CP265 | CP266 | CP268 | CP269 | CP286 | CP291 | CP297 | CP305

NC(=O)CC[C@@H](N)C(=O)O
inactive: CP260 | CP262 | CP265 | CP266 | CP268 | CP269 | CP286 | CP291 | CP297 | CP305

O=C(/C=C/c1ccccc1)OCc1ccccc1
inactive: CP260 | CP262 | CP265 | CP266 | CP268 | CP269 | CP286 | CP291 | CP297 | CP305

COc1ccc(C(=O)N2CCN(CC(=O)N3CCOCC3)CC2)cc1
inactive: CP260 | CP262 | CP265 | CP266 | CP268 | CP269 | CP286 | CP291 | CP297 | CP305

CC(C(=O)O)c1ccc2c(c1)Cc1cccnc1O2 (stereo not given)
inactive: CP260 | CP262 | CP265 | CP266 | CP268 | CP269 | CP286 | CP291 | CP297 | CP305

COc1ccc(NS(=O)(=O)c2ccc(N)cc2)nn1
inactive: CP260 | CP262 | CP265 | CP266 | CP268 | CP269 | CP286 | CP291 | CP297 | CP305
